Assay results reported in PubChem BioAssay AID463173 (ICCB-Longwood Screening Facility, Harvard Medical School, 2010).
Among all 52,000 compounds or so, about 4,300 (8.3%) were called active. Rule as the data show it: active = survival mostly below about 52% (no sharp cut-off); inactive = mostly above about 56%. Many of the other results were omitted from the sample, so actives are more common in it than they were.

Tested on: DeltatarO mutant
Assay: growth inhibition of S. aureus wild type versus tarO mutant, primary screen, teichoic acid synthesis inhibitors, RN4220, OD600 (AID 463173)
Settings: OD600, 18 h, active compounds read low, screened at 18.75 µg/mL (by protocol)

Compound | survival
Cc1ccc(NC(=O)COc2ccc3oc4c(c3c2)CCCC4)cc1C | 70% (inactive)
COc1ccc(C2=C(C)C(=NCCCN3CCN(c4cc(Cl)ccc4C)CC3)NS2(=O)=O)cc1 | 59% (inactive)
CCOC(=O)c1[nH]c2ccccc2c1NC(=O)c1ccc(OCC)cc1 | 75% (inactive)
COCCN1C(=O)c2[nH]nc(-c3c(C)cc(C)cc3O)c2C1c1cccc(O)c1 (stereo not given) | 57% (inactive)
NS(=O)(=O)c1ccc(NC(=O)c2csnn2)cc1 | 80% (inactive)
CC(C)CCn1c(=O)c2cccnc2n(CC(=O)Nc2ccccc2)c1=O | 72% (inactive)
COc1ccc(-c2noc(CC(=O)Nc3ccc(Br)cc3C)n2)cc1 | 59% (inactive)
O=C(Nc1nnc2n1CCS2)c1ccccc1C(F)(F)F | 93% (inactive)
COc1ccccc1CCNC(=O)CCn1c(=O)c2cccn2c2ccc(F)cc21 | 44% (active)
COc1ccc(Cl)cc1NS(=O)(=O)c1cc(Br)cc2c1N(C(=O)C1CC1)CC2 | 55% (active)
COc1ccc(-c2nc(S(=O)(=O)c3ccc(Cl)cc3)c(NCc3ccccc3)o2)cc1 | 136% (inactive)
Cc1ccc(-n2cnc3cc(C(=O)NCc4ccccc4Cl)ccc32)c(C)c1 | 37% (active)
O=C1CC(c2ccccc2)Cc2[nH]c(=O)c(C(=O)Nc3ccc(OC(F)(F)F)cc3)cc21 (stereo not given) | 163% (inactive)
Cc1cc(S(=O)(=O)NCC(c2ccco2)S(=O)(=O)c2cccs2)ccc1F (stereo not given) | 101% (inactive)
Fc1ccc(CNc2nc3c(-c4ccc(F)cc4)nnn3c3ccccc23)cc1 | 105% (inactive)
O=C(CSc1oc(-c2ccco2)nc1S(=O)(=O)c1ccc(Cl)cc1)c1ccccc1 | 125% (inactive)
COc1ccc(NC(=O)C2Cc3ccccc3CN2S(=O)(=O)c2ccccc2)cc1OC (stereo not given) | 94% (inactive)
CCCS(=O)(=O)Nc1cccc(-c2cn3ccsc3n2)c1 | 134% (inactive)
CC1CCCN(Cc2c(O)ccc3c(=O)c(-c4ccccc4Cl)c(C(F)(F)F)oc23)C1 (stereo not given) | 43% (active)
Cc1cc(C(=O)c2cccs2)c(N)s1 | 33% (active)

Compound | survival
COC(=O)c1ccccc1NC(=O)Cn1ncc2c(C)n(Cc3ccc(F)cc3)c(C)c2c1=O | 52% (inactive)
Cc1ccc(CN(C(=O)COc2ccc([N+](=O)[O-])cc2)c2ccccn2)o1 | 62% (active)
O=C(Nc1ccc(Cl)cc1)N1CCN(c2ccc3nnc(-c4ccc(F)cc4)n3n2)CC1 | 68% (inactive)
COc1cccc(CN2C(=O)C3(SCC(=O)N3c3ccc(C(C)C)cc3)c3ccccc32)c1 (stereo not given) | 55% (inactive)
Cc1ccc(Cl)cc1N1CCN(C(=O)CCn2c(=O)c3cccn3c3cccnc32)CC1 | 39% (active)
CNC(=O)c1c(NC(=O)/C=C/c2ccccc2)sc2c1CCC2 | 87% (inactive)
CCCCCn1c(CCCNC(=O)c2ccccc2)nc2ccccc21 | 59% (inactive)
CCN(CC)Cc1c(NC(=O)c2ccc(OC)cc2)sc2c1CCCC2 | 71% (inactive)
CCN(CC)C(=O)CSc1nc2cc3c(cc2c(=O)n1CCCC(=O)NCc1ccc(OC)cc1)OCO3 | 71% (inactive)
CCOc1ccc(CN(CCc2ccc3c(c2)OCO3)Cc2cc(OC)c(OC)cc2OC)cc1 | 44% (inactive)
O=C(Oc1ccccc1-c1nc(-c2ccccc2)no1)c1ccccc1 | 85% (inactive)
CC(=O)Oc1ccc(C(=O)NC2CCSC2=O)cc1 (stereo not given) | 72% (inactive)
Cc1ccc(NCc2nc3ccccc3n2CCOc2ccccc2C)cc1 | 3% (active)
COc1cc(Nc2nc3ccccc3c3nnc(C)n23)cc(OC)c1 | 37% (active)
Clc1ccccc1N1CCN(c2ncnc3c2c(-c2ccccc2)cn3-c2ccccc2)CC1 | 80% (inactive)
COc1ccc(C2CC(=O)c3cnc4c(-c5ccccc5)c(C)nn4c3C2)c(OC)c1 (stereo not given) | 82% (inactive)
Cc1cccc(N2CCN(C(=O)CCc3nnc4n(CC(C)C)c(=O)c5ccccc5n34)CC2)c1C | 74% (inactive)
CN1C(C(=O)Nc2ccc(OC(F)(F)F)cc2)=CC(c2cccs2)=NS1(=O)=O | 31% (active)
COC(=O)c1ccc(NC(=O)CCc2c(C)nn(-c3ccc(N4CCOCC4)nn3)c2C)cc1 | 78% (inactive)
COC(=O)c1ccccc1NC(=O)c1cc2cc(C)ccc2n1C | 99% (inactive)

Compound | survival
CCCC(=O)N1CCCC(c2nc(-c3cccs3)no2)C1 (stereo not given) | 107% (inactive)
CCN(C(=O)c1oc2ccc(S(=O)(=O)N3CCCCCC3)cc2c1C)c1ccccc1 | 124% (inactive)
Cc1ccc2c(c1)c(=O)c(C(=O)c1ccc3c(c1)OCO3)cn2Cc1cccc(F)c1 | 66% (inactive)
CCOC(=O)c1c(S(=O)(=O)N2CCCC(C(=O)Nc3ccc(OCC)cc3)C2)c(C)n(C)c1C (stereo not given) | 99% (inactive)
Cc1cc(C)nc(SCc2noc(-c3ccc(Cl)cc3)n2)n1 | 97% (inactive)
COc1ccc(NC(=O)NC(C)c2c(-n3cccc3)sc3c2CCN(C)C3)c(OC)c1 (stereo not given) | 70% (inactive)
COc1ccc(CCNc2nc(-c3ccc(F)cc3)cc(C(F)(F)F)n2)cc1OC | 109% (inactive)
Cc1ccc(NC(=O)CC2Nc3ccccc3NC2=O)cc1C (stereo not given) | 58% (inactive)
Cc1c(C(=O)Nc2ccccc2)sc2nc(-c3cc4cc(Cl)ccc4oc3=O)[nH]c(=O)c12 | 45% (active)
O=C(CC1SC(=NC2CCCCC2)NC1=O)Nc1ccccc1 (stereo not given) | 89% (inactive)
CCOC(=O)c1c(S(=O)(=O)N2CCCC(C(=O)Nc3cc(C)ccc3OC)C2)c(C)n(C)c1C (stereo not given) | 75% (inactive)
COc1ccc(CNC(=O)C(C(C)C)N2Cc3ccccc3C2=O)cc1 (stereo not given) | -5% (active)
CCOc1ccc(NC(=O)CSc2nnc3scc(-c4ccccc4)n23)cc1 | 17% (active)
CCN1CCc2c(sc(NC(=O)c3ccc(S(=O)(=O)N(CCOC)CCOC)cc3)c2C(N)=O)C1 | 69% (inactive)
CCOc1ccc(N(CC)C(=O)CCc2nc(-c3ccccc3F)no2)cc1 | 46% (inactive)
CCc1cccc(CC)c1-n1nnc2c(sc3nc(C)cc(C)c32)c1=O | 83% (inactive)
Cc1cc2nn(-c3ccc(F)cc3)nc2cc1NC(=O)c1ccc(OC(C)C)cc1 | 64% (inactive)
COc1ccc(-c2onc(C)c2C)cc1S(=O)(=O)NCC1CCN(Cc2cc(C)ccc2C)CC1 | 100% (inactive)
Nc1nc(SCC(=O)Nc2cccc(C(F)(F)F)c2)n[nH]1 | 63% (inactive)
CC(=O)Nc1ccc(NC(=O)CSc2nc3ccccc3nc2N2CCCCC2)cc1 | 57% (inactive)
